Source: PubChem BioAssay AID1233 (SRMLSC, 2008)
Results with a measured potency or affinity are listed apart.

Target: HMG-CoA reductase [Enterococcus faecalis] (UniProt Q9FD70)
Assay: class II HMG-CoA reductase inhibition potency – biochemical, Enterococcus faecalis, confirmation (AID 1233);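 note: 0% = full reaction carrier wells and 100% = background wells lacking mevalonate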
Conditions: purified E. faecalis HMGR, NADPH absorbance 340 nm kinetics; series mostly up to 100 µM; inhibition: at the top concentration;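 active = a dose-response curve fit returns a half-maximal inhibitory concentration, extrapolated values included; inactive = the fit returns no such concentration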

inhibition, inactive:
Cc1ccccc1Nc1nc(N)nc(CN2CCN(Cc3ccc4c(c3)OCO4)CC2)n1 -8.07%, CC(C)(C)[C@H]1C=C(C(=O)N2CCN(Cc3ccc4c(c3)OCO4)CC2)O[C@@H](OCc2ccc(CO)cc2)C1 -1.99%, COc1ccc(NC(=S)NCc2cccn2C)cc1 -0.21%, COC1(OC)N=C(NC(=O)Nc2ccccc2)C2(C#N)C(c3ccccc3)C12C#N (configuration not stated) -1.26%, COc1ccc(/C=N/Nc2nccnc2Cl)c(OC)c1 -15.9%, COc1ccc(-c2[nH]nc3c2C(c2ccsc2)C(C#N)=C(N)O3)cc1 (configuration not stated) -0.58%, Cc1ccc(S(=O)(=O)N(C)Cc2ccc(-c3nnco3)cc2)cc1 -3.48%, COC(=O)c1ccc(C(NC(=O)OCc2ccccc2)/C(C)=C/[C@@H](C)C(=O)NCc2ccc(-c3ccccc3)cc2)cc1 (some centres not stated) -5.32%, Cc1ccc(S(=O)(=O)NCCCCCC(=O)N(C)C)cc1 -2.88%, COc1ccc(CCNc2ccncn2)cc1 -1.43%, Cc1ccc(CC(CC(=O)O)C(=O)NC2CCCCC2)cc1 (configuration not stated) 1.92%, CCN(CC)S(=O)(=O)c1cccc(C(=O)Nc2cc(C)cc(C)c2)c1 2.33%, Cc1ccc(NC(=O)CCc2ccc(S(=O)(=O)N3CCOCC3)cc2)c(C)c1 -6.25%, COc1ccc(CNC(=O)C2CCCN2S(=O)(=O)c2ccc(Cl)cc2)cc1 (configuration not stated) -4.97%, O=C(CSc1nnnn1-c1ccccc1)Nc1ccc(N2CCOCC2)c(Cl)c1 -8.15%, Cc1ccc(NC(=S)NC(=O)CC2CC(C)(C)OC2=O)cc1 (configuration not stated) -9.85%, CN(Cc1nc(-c2cnccn2)no1)C1CC(C)(C)NC(C)(C)C1 -4.08%, CCN(CC)c1ccc(/C=N/NS(=O)(=O)c2cccc([N+](=O)[O-])c2)cc1 0.13%, CCOc1cc(/C=N\NC(=O)OC(C)(C)C)ccc1OC(=O)c1ccco1 -8.84%, Cc1cc(=O)[nH]c(N/N=C/c2ccc(N(C)C)cc2)n1 -14.6%, O=C(Nc1ccc(N2CCOCC2)c(Cl)c1)c1ccc([N+](=O)[O-])o1 -10.3%, CCN1CCCC1CNCC(O)COc1ccc(C(C)(C)C)cc1C (configuration not stated) 0.13%, CCCCOC(=O)NCN1C(=O)C2C3C=CC(C3)C2C1=O (configuration not stated) 0.54%, O=C(COC(=O)c1cccnc1)c1ccc(Cl)c(Cl)c1 2.21%, OC(COc1ccc(Cl)cc1)CN1CCCCC1 (configuration not stated) -2.07%, C/C(CC(=O)NC1CCCCC1)=N\NC(=O)COc1ccc(C)cc1Br -7.91%, O=C(N/N=C/c1ccc2c(c1)OCO2)c1ccc(NS(=O)(=O)c2cccs2)cc1 -1.17%, COc1ccc(C(=O)CSc2nnnn2Cc2ccccc2)cc1 -2.81%, CN(c1ccc(C(=O)N2CCCCC2)cc1)S(=O)(=O)c1ccccc1 -3.77%, COc1ccc(C[C@H]2COC(=O)[C@@H]2Cc2ccc(OC3OC(CO)C(O)C(O)C3O)c(OC)c2)cc1OC (some centres not stated) -5.86%, Cc1ccc(/C=C/S(=O)(=O)NCC(=O)O)cc1 0.69%, COc1ccc(N2C(=O)C3C4C=CC(C5CC45)C3C2=O)c([N+](=O)[O-])c1 (configuration not stated) -1.92%, Cc1nc2c([nH]1)C1(CCN(Cc3ccccc3)CC1)C(C#N)=C(N)O2 10.2%, CC(C)NC(=O)CSc1nc2ccccc2n1CC(=O)N(C(C)C)C(C)C -1.57%, Cc1ccc(CN(C)CC(=O)Nc2ccc3c(c2)CCC3)cc1 -4.12%, CCCCOC(=O)c1nc[nH]c1C(=O)OCCCC -4.01%, COc1ccc(C(=O)NCCc2nnc(SCC(=O)Nc3ccccc3F)n2C)cc1 -1.8%
